CYP2C9 activ – human CYP2C9 activators, primary screen, biochemical, luminescence; hit rate 1.4% among 96,000; AID 1024, 2008; Cytochrome P450 2C9 (Homo sapiens), P11712; recombinant CYP2C9, luciferin-H conversion; stronger effect = higher value; factor 1 = untreated enzyme, 0 = blocked; activation factor at 5 µM;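 active = activation factor of 2 or more for CYP2C9 at a 5 µM dose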
CYP2C19 inh – blockers of cytochrome P450 2C19 activity – biochemical, luminescence, ADME assay, primary screen. inhibition, % at 5 µM. P33261. hit rate 21% among 96,000. CYP2C19 Supersomes, luciferin-H EGE luminescence, 30 min. AID 778, 2007;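 active = CYP2C19 inhibition above a set limit at 5 µM in the primary screen, cut at about 50% in these data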
Target sequence (P33261 whole entry, looked up): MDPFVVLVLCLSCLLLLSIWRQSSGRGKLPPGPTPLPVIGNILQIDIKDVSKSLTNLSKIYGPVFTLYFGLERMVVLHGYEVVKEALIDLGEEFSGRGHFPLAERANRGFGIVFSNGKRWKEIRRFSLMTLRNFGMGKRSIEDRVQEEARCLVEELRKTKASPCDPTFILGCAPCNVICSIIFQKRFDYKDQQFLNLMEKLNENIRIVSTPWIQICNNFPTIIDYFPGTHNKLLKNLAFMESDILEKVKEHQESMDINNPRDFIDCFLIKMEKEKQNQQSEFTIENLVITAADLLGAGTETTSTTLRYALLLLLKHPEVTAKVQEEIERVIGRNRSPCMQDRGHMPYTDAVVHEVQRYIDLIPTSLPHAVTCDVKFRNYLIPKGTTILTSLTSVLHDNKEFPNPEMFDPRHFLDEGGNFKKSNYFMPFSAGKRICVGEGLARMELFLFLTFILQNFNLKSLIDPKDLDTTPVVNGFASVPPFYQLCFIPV
CYP2C19 act – human CYP2C19 activators, primary screen, biochemical, luminescence; AID 1025, 2008; recombinant CYP2C19, luciferin-H EGE luminescence; stronger effect = higher value; 0 = fully inhibited enzyme, 1 = untreated enzyme; activation factor at 5 µM; 96,000 tested, under 10 active; Cytochrome P450 2C19 (Homo sapiens), P33261;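 active = activation factor of at least 2 at 5 µM in the primary screen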
CYP2C9 inh – blockers of cytochrome P450 2C9 activity – biochemical, luminescence, ADME assay, primary screen; CYP2C9 Supersomes, luciferin-H conversion; P11712; inhibition, % at 5 µM; hit rate 20% among 96,000;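 active = blocking of liver enzyme CYP2C9 beyond about 50% at 5 µM, limit read from the data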
A number is an active result; – = inactive. A selection: hits, their analogues and other compounds. The true share with any hit is near 31%.

SMILES	CYP2C9 activ	CYP2C19 inh	CYP2C19 act	CYP2C9 inh
O=C(C1CCCN(S(=O)(=O)c2cnc[nH]2)C1)N1CCN(Cc2ccccc2)CC1 (configuration not stated)	–	–	–	–
COC(=O)Nc1ccc(C)c2nsnc12	–	–	–	–
CCCc1ccc(OCc2nc(-c3ccc(NC(=O)c4ccco4)cc3)no2)cc1	–	–	–	–
COc1ccc(CCNC(=O)C2CCN(S(=O)(=O)c3cccc4nsnc34)CC2)cc1OC	–	–	–	–
O=C1c2ccccc2C(=O)N1CCCCn1c(=O)oc2ccccc21	–	–	–	–
Cc1ccc2nsnc2c1S(=O)(=O)Nc1cccc2nsnc12	–	–	–	90
CCOC(=O)c1cc(-c2ccc(C)o2)n[nH]1	–	–	–	52.2
CSc1ccc(S(=O)(=O)Nc2ccc(NC(C)=O)cc2)cc1	–	99.9	–	94.5
COc1cccc(NC(=O)c2ccco2)c1	–	–	–	–
Cc1ccc(CNC(=O)CSc2nc(C)cc(C)c2C#N)cc1	–	57	–	–
COc1ccccc1CNC(=O)c1ccccc1N	–	52.6	–	–
COc1ccc(S(=O)(=O)Cc2ccc(C(=O)NCc3cccnc3)o2)cc1	–	90.0	–	57.9
CC(=O)Nc1cccc(NC(=O)CSc2nnc(Cc3cccn3C)n2CCc2ccccc2)c1	–	–	–	–
CCCCCCc1ccc(-c2ncc(N)cn2)cc1	–	–	–	–
Cc1cccc(-c2nc(CSCC(=O)N3CCN(c4ccccn4)CC3)c(C)o2)c1	–	–	–	–
COC(=O)CSc1nc2ccccc2o1	–	–	–	–
COc1ccc(CNCC(O)(c2ccccc2)c2ccc(Cl)cc2)cc1 (configuration not stated)	–	82	–	58
O=C(Nc1cc(C(F)(F)F)ccc1-n1cncn1)c1ccc(-c2ccccc2)cc1	–	57.9	–	94.1
COc1cc(/C=C2/C(=N)N3C=CSC3=NC2=O)ccc1OCCCOc1ccccc1C	–	–	–	76.4
CCC1SC2=NC(C)=C(C(=O)OCC(C)C)C(/C=C/c3ccccc3OC)N2C1=O (configuration not stated)	–	–	–	78
C=CCn1c(C)cc(C(=O)CSc2nnc(NC(C)C)s2)c1C	–	73.3	–	–
CCOC(=O)c1cnn(-c2nc(-c3cccc(F)c3)cs2)c1C(F)(F)F	–	–	–	72.1
CC(C)SC1=NC(C)(C)C=C(/C=C/c2ccc(Cl)cc2Cl)N1	–	69.1	–	62.5
CCOC(=O)CCSc1nc(C)c2cc(C)ccc2n1	–	78	–	58
CC1CC(C)CN(C(=O)C2CCCN(S(=O)(=O)c3cccc4nonc34)C2)C1 (configuration not stated)	–	–	–	76
SMILES	CYP2C9 activ	CYP2C19 inh	CYP2C19 act	CYP2C9 inh
Cc1ccc(C(=O)N2CCN(C(=O)CN3CCCC3)C2)cc1	–	–	–	–
Cc1ccc(NC(=O)CSc2ncc(-c3ccccc3)n2C(=O)c2ccccc2)cc1	–	69.3	–	58.7
CCOc1c2ccc(C(=O)N[C@H](C)C3CCCCC3)cc2nn1CC	–	–	–	–
O=S(=O)(N1CCCCCC1)N1CCN(S(=O)(=O)N2CCCCC2)CC1	–	–	–	–
CCCn1c(CN2CCN(c3cccc(Cl)c3)CC2)nc2c1c(=O)n(C)c(=O)n2C	–	–	–	–
CCOC(=O)Cc1csc(SCC(=O)Nc2cc(Cl)ccc2Oc2ccccc2)n1	–	91.3	–	93.6
COc1ccccc1-c1nnc(NC(=O)c2ccccc2F)o1	–	–	–	64
Cc1ccc(N2CN=c3s/c(=C\c4ccccn4)c(=O)n3C2)cc1	–	–	–	–
Cc1cc(C)cc(-n2c(SCC(=O)NCc3ccco3)nc3ccccc3c2=O)c1	–	–	–	–
COc1ccc(S(=O)(=O)N(C)CC(=O)Nc2ccc(F)cc2)cc1	2.2	–	–	–
COc1ccc(-n2c(C)cc(C(=O)Cn3nnc4ccccc4c3=O)c2C)cc1	–	60.0	–	83.3
COc1ccc(OCC(=O)N2CC3(C)CC2CC(C)(C)C3)cc1 (configuration not stated)	–	–	–	–
CCOC(=O)C1=C(CSCC(=O)OC)NC(=O)NC1c1cc(C)ccc1C (configuration not stated)	–	–	–	–
CC(C)CN1C(=O)NC(NC(=O)c2cccs2)(C(F)(F)F)C1=O (configuration not stated)	–	–	–	–
CCCCn1nnc(NC(=O)CC23CC4CC(CC(C4)C2)C3)n1	–	–	–	–
O=C(CN1C(=O)COc2ccccc21)NCc1ccc(C(=O)O)cc1	–	–	–	–
Cc1cc(C)c2c(n1)nn1c(C)c(CCC(=O)NCc3ccco3)c(C)nc21	–	–	–	–
COC(=O)C1=C(N)Oc2cc(C)n(CC3CCCO3)c(=O)c2C1c1ccc(Cl)c(Cl)c1 (configuration not stated)	–	72	–	81
Cc1ccccc1-n1ncc2c(SCC(=O)NCc3cccs3)ncnc21	–	–	–	–
Cc1ccc(NC(=O)C2CCCN(S(=O)(=O)c3cnc[nH]3)C2)c(Br)c1 (configuration not stated)	–	93	–	95
CNC(=O)N(C1=NCC(C)(C)S1)c1ccc(F)c(Cl)c1	–	91.2	–	51.1
Cc1ccc(S(=O)(=O)N2CCN(C3CC(=O)N(Cc4ccccc4)C3=O)CC2)cc1C (configuration not stated)	–	60	–	–
Cc1ccc(CC2CC(=O)N(c3cc(C)on3)C2=O)cc1 (configuration not stated)	–	53.7	–	–
CCCCCCCc1c(C)nc(N2CCOCC2)[nH]c1=O	–	50.6	–	74.2
O=C(Nc1ccc(S(=O)(=O)Nc2ncccn2)cc1)c1ccco1	–	–	–	–
O=C(NCc1ccccc1)C(c1cccs1)N(Cc1cccs1)C(=O)c1cnccn1 (configuration not stated)	–	–	–	–
Cc1cccc(OCC(=O)Nc2ccccc2N2CCCCC2)c1	–	85	–	65
CSc1nnc2c(n1)OC(C)N(C(=O)c1ccccc1)c1ccccc1-2 (configuration not stated)	–	–	–	53.9
CSc1ccccc1C(=O)NCc1ccc2c(c1)OCO2	–	94	–	–
Cn1c(SCC(=O)Nc2cc(=O)n(C)c(=O)n2C)nnc1C12CC3CC(CC(C3)C1)C2	–	–	–	–

Screening results (PubChem)
